Whole data set: some 1,700 compounds, median “T3 sensor activation Q score (MG/GFP ratio z-score vs DMSO controls)” near 0.25, cut for the highest 2% near 1.9. The full list was thinned out, with the highest values kept by preference.
tested on: ppGalNAc-T3 sensor; assay: T3 sensor activation Q score (MG/GFP ratio z-score vs DMSO controls) (SD units); higher = more sensor activation (inhibition of ppGalNAc-T3 glycosylation); details: HEK293 sensor cells; 10 µM; 6 h
Protocol: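 Cells were treated with compound at 10 uM for 6 h, then MG/GFP ratio was read by flow cytometry (10,000 cells per well, duplicate wells). Q = (R - R_neg)/SD_neg relative to DMSO vehicle controls; the signal rises when the glycosyltransferase is inhibited.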

| SMILES | T3 sensor activation Q score |
| --- | --- |
| Nc1nc(N)c2cnnn2n1 | 0.5 |
| Cn1cc(C=O)c2nccnc21 | -1.5 |
| O=C(NC(=O)c1c(F)cccc1F)Nc1cc(Cl)c(F)c(Cl)c1F | -0.65 |
| c1ccc2nc(OCCN3CC3)ccc2c1 | 1 |
| CC[C@@]1(O)C(=O)OCc2c1cc1n(c2=O)Cc2cc3ccccc3nc2-1 | -1.75 |
| O=C(OC1CCCCC1)c1ccccc1C(=O)OC1CCCCC1 | 0.2 |
| C[C@H]1CC[C@@]2(C)[C@@H](CC[C@@H]3[C@@H]2CC[C@]2(C)[C@@H](O)CC[C@@H]32)C1 | 3 |
| CC12CCC3C(CCC4Cc5[nH]c6ccccc6c5CC43C)C1CCC2O (stereo not given) | 0.6 |
| CCOC(=O)c1ccc2[nH]c(-c3ccc(S(=O)(=O)F)cc3)cc(=O)c2c1 | 0.95 |
| CN1C(=O)CC[C@@]2(C)C1=CC[C@@H]1[C@@H]2CC[C@@]2(C)[C@H]1CC[C@]2(C)O | 0.4 |
| COc1ccc2c(c1)NP(=S)(Oc1ccccc1)N2 (stereo not given) | -0.15 |
| O=C1N(c2nncs2)CCN1[N+](=O)[O-] | 2.65 |
| Oc1cccc2nc3ccccc3nc12 | -0.35 |
| C=CCNC(=S)Nc1ccc(OC(=O)Nc2ccc(Cl)c(Cl)c2)cc1 | 0.4 |
| O=c1cccc2n1C[C@H]1C[C@@H]2CN2CCCC[C@@H]12 | 0.2 |
| FCCN(CCF)c1cccc(Cl)c1 | 1.9 |
| CC(=O)Nc1cc([As](=O)(O)O)ccc1O | 1.4 |
| CC12CCC3C(CC=C4CC(O)CCC43C)C1C/C(=C\N1CCCC1)C2=O (stereo not given) | 1.9 |
| NC(=S)c1cn([C@@H]2O[C@H](CO)[C@@H](O)[C@H]2O)c2ncnc(N)c12 | 4.95 |
| C1CC2NCCC3NCCC(N1)N32 (stereo not given) | -0.95 |
| CN1C2c3ccccc3C3C4c5ccccc5C(C31)C(C2[N+](=O)[O-])N4C (stereo not given) | 1.1 |
| CCC1CCC(C)N(N=O)C1 (stereo not given) | 1.05 |
| CC1(C)CC(=O)CC(C)(C)N1O | -1.9 |
| CC(CC(C#N)(c1ccccc1)c1ccccc1)N1CCCCC1 (stereo not given) | 0.05 |
| c1ccc2c(c1)Sc1ccccc1N2CC1CN2CCC1CC2 (stereo not given) | -0.15 |

— the supplement of paper PMC5407854, “Inhibitor of ppGalNAc-T3-mediated O-glycosylation blocks cancer cell invasiveness and lowers FGF23 levels” (eLife, 2017)
